# “And” between values parts separate entries of the source, which are not always exact repeats. Identical values can stand only once. The source holds several records for some structures; these can differ, active in one and inactive in another. The source made the active and inactive calls. Entries that show only a call come without a potency. Unless noted, calls follow the shape of the dose curve; as a rule, active = well fitted curve in the direction sought with a large enough effect in the repeat runs; inconclusive = weak or mixed curves; inactive = no such curve, though single readings can be large; an effect the other way counts as inactive or inconclusive.
# Assays:
# [1] = qHTS assay to identify small molecule antagonists of the glucocorticoid receptor (GR) signaling pathway - cell viability counter screen (AID 720693); also: nearly all actives have a fitted effect of over 55% in size
# [2] = qHTS assay to identify small molecule antagonists of the androgen receptor (AR) signaling pathway - cell viability counter screen (AID 743033; also: nearly all actives have a fitted effect of over 45% in size; also: potency is read from the fitted curve at half-maximal effect)
# [3] = qHTS assay to identify small molecule antagonists of the androgen receptor (AR) signaling pathway using the MDA cell line - cell viability counter screen (AID 743041; also: nearly all actives have a fitted effect of over 45% in size; also: potency is read from the fitted curve at half-maximal effect)
# Summary of the method: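 qHTS viability read-out; MDA-kb2 AR-luc; R1881-stimulated; 16 h exposure at 37C, 0% CO2; CellTiter-Fluor, 30 min; fluorescence intensity.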
# [4] = qHTS assay to identify small molecule antagonists of the thyroid receptor (TR) signaling pathway - cell viability counter screen (AID 743064); also: nearly all actives have a fitted effect of over 50% in size; also: potency is read from the fitted curve at half-maximal effect
# Summary of the method: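 Fluorescence from CellTiter-Fluor, added after 23.5 h exposure at 37 °C, reported viability of GH3.TRE-Luc cells co-treated with compound and 1 nM T3. Measured in the same wells as the luciferase TR readout.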
# [5] = qHTS assay to identify small molecule antagonists of the estrogen receptor alpha (ER-alpha) signaling pathway - cell viability counter screen (AID 743074; calls by dose curve; also: nearly all actives have a fitted effect of over 45% in size; also: potency is read from the fitted curve at half-maximal effect)
# [6] = qHTS assay to identify small molecule antagonists of the estrogen receptor alpha (ER-alpha) signaling pathway using the BG1 cell line - cell viability counter screen (AID 743081);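 also: compound given together with 17beta-estradiol as the ER stimulus; nearly all actives have a fitted effect of over 45% in size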; also: potency is read from the fitted curve at half-maximal effect
# Aromatase (Homo sapiens) = Aromatase (Homo sapiens) (UniProt P11511); experiment: qHTS assay to identify aromatase inhibitors (AID 743083); also: nearly all actives have a fitted effect of over 55% in size; also: potency is read from the fitted curve at half-maximal effect
# Sequence of Aromatase (Homo sapiens) (P11511 whole entry, looked up): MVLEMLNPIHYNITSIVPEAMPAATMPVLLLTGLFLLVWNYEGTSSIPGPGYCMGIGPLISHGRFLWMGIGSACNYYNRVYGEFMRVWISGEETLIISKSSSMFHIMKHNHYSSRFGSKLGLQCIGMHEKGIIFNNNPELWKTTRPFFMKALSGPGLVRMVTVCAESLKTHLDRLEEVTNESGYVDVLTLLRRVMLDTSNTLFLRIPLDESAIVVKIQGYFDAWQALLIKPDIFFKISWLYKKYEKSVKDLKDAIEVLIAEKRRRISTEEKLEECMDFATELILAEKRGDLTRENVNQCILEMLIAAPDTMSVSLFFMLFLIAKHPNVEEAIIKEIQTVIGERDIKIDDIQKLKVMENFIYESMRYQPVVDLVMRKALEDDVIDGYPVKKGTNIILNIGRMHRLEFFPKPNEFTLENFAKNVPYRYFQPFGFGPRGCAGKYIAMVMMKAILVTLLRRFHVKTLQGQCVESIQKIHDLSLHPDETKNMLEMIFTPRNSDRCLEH
# [7] = qHTS assay to identify aromatase inhibitors - cell viability counter screen (AID 743084);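 also: cells stimulated with testosterone during compound exposure; nearly all actives have a fitted effect of over 55% in size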; also: potency is read from the fitted curve at half-maximal effect
# [8] = qHTS assay for identifying genotoxic compounds that show differential cytotoxicity against isogenic chicken DT40 cell lines with known DNA damage response pathways - Rev3 mutant cell line (AID 743014); also: nearly all actives have a fitted effect of over 55% in size; also: potency is read from the fitted curve at half-maximal effect
# [9] = qHTS assay for identifying genotoxic compounds that show differential cytotoxicity against isogenic chicken DT40 cell lines with known DNA damage response pathways - Rad54/Ku70 mutant cell line (AID 743015); also: nearly all actives have a fitted effect of over 60% in size; also: potency is read from the fitted curve at half-maximal effect
# [10] = target: Estrogen receptor (Homo sapiens) (UniProt P03372); experiment: qHTS assay to identify small molecule antagonists of the estrogen receptor alpha (ER-alpha) signaling pathway (AID 743069; active = well fitted curve in the direction sought with a large enough effect in the signal ratio in the repeat runs, not every such curve was filed as active; inconclusive = weak or mixed curves, or effect the other way; inactive = no such curve, though single readings can be large or run the other way; the % refers to the signal ratio)
# Sequence of Estrogen receptor (Homo sapiens) (P03372 whole entry, looked up): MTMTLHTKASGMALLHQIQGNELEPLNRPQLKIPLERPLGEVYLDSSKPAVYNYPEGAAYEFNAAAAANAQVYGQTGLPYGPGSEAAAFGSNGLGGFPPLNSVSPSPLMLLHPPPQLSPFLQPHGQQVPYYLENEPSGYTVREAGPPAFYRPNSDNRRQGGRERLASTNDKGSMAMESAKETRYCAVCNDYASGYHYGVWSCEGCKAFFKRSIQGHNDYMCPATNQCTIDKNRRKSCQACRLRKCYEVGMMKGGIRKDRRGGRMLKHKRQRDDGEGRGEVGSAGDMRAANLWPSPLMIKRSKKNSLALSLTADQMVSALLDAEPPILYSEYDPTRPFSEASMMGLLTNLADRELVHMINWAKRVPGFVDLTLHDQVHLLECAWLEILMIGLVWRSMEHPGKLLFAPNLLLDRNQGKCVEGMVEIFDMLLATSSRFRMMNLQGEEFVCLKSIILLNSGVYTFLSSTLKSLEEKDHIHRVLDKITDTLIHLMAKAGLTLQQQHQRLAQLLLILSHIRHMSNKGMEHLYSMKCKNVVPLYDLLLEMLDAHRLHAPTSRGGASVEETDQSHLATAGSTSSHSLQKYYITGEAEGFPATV
# Summary of the method: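 Screening used a UAS-driven beta-lactamase reporter integrated into HEK293 cells expressing ER-alpha, stimulated with 17beta-estradiol alongside test compounds over 18 hr at 37C; signal came from LiveBLAzer B/G FRET fluorescence.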
# [11] = target: Estrogen receptor (Homo sapiens) (UniProt P03372); experiment: qHTS assay to identify small molecule agonists of the estrogen receptor alpha (ER-alpha) signaling pathway (AID 743075; calls by dose curve; also: potency is read from the fitted curve at half-maximal effect)
# [12] = target: Estrogen receptor (Homo sapiens) (UniProt P03372); experiment: qHTS assay to identify small molecule agonists of the estrogen receptor alpha (ER-alpha) signaling pathway using the BG1 cell line (AID 743079); details: BG1Luc4E2 cells, ERE-luciferase agonist, 22 h; activation: at 70.3 µM (top of the series); also: nearly all actives have a fitted effect of over 20% in size; also: potency is read from the fitted curve at half-maximal effect
# [13] = qHTS assay to identify small molecule antagonists of the estrogen receptor alpha (ER-alpha) signaling pathway using the BG1 cell line (AID 743080; calls by dose curve;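 also: BG1 cells stimulated with 17beta-estradiol alongside compound; nearly all actives have a fitted effect of over 25% in size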); details: BG1Luc4E2 ERE-luciferase antagonist mode, luminescence; activity change, negative = inhibition: at 70.3 µM (top of the series)
# Summary of the method: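 Readout is ONE-Glo luminescence, taken 30 min at room temperature after reagent addition, preceded by a CellTiter-Fluor viability read; BG1-Luc-4E2 cells had received compound and 17beta-estradiol for 21.5 h at 37 C.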
# [14] = qHTS assay to identify small molecule antagonists of the thyroid receptor (TR) signaling pathway (AID 743065); also: nearly all actives have a fitted effect of over 55% in size; also: potency is read from the fitted curve at half-maximal effect
# Summary of the method: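 GH3.TRE-Luc rat pituitary cells carrying two TR response elements driving luciferase were plated for 4 h, given compound plus 1 nM T3 (final), and incubated 23.5 h at 37 C. ONE-Glo luminescence measured reporter inhibition; CellTiter-Fluor fluorescence tracked cytotoxicity.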
# [15] = test system: thyroid hormone receptor (rat, GH3 cells); experiment: qHTS assay to identify small molecule agonists of the thyroid receptor (TR) signaling pathway (AID 743066; calls by dose curve)
# [16] = target: Androgen receptor (Homo sapiens) (UniProt P10275); experiment: qHTS assay to identify small molecule agonists of the androgen receptor (AR) signaling pathway using the MDA cell line (AID 743040; also: nearly all actives have a fitted effect of over 20% in size; also: potency is read from the fitted curve at half-maximal effect)
# Sequence of Androgen receptor (Homo sapiens) (P10275 whole entry, looked up): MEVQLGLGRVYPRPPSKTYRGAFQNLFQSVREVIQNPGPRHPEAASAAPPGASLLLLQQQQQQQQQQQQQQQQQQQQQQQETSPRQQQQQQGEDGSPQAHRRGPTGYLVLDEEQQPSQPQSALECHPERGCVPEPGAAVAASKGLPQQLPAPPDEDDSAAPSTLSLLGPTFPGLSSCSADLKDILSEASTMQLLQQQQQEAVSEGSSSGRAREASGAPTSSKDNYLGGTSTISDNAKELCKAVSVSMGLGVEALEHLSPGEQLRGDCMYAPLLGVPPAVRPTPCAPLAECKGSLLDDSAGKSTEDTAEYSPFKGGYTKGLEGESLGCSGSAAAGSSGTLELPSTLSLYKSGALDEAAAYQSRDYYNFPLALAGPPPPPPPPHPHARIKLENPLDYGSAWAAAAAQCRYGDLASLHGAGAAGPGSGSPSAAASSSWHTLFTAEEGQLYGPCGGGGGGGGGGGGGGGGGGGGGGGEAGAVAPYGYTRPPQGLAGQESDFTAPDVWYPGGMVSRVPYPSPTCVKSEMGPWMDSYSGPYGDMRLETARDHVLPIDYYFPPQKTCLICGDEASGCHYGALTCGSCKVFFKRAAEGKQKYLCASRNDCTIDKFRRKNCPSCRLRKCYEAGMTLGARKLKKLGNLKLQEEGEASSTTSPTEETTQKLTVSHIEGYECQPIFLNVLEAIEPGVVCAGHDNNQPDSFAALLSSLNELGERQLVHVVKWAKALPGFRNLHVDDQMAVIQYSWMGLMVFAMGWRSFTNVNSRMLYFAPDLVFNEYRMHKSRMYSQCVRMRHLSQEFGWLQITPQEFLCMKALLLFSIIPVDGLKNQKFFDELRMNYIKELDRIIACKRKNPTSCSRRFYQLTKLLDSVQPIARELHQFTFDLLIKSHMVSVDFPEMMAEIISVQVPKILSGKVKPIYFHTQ
# Summary of the method: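 Agonist activity is measured as luciferase luminescence in human MDA-kb2 cells whose MMTV reporter responds to both AR and GR. Compounds in DMSO incubate 16 h at 37C, 0% CO2, and ONE-Glo is read after 30 min.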
# [17] = target: Androgen receptor (Homo sapiens) (UniProt P10275); experiment: qHTS assay to identify small molecule antagonists of the androgen receptor (AR) signaling pathway using the MDA cell line (AID 743042; also: nearly all actives have a fitted effect of over 55% in size; also: potency is read from the fitted curve at half-maximal effect)
# Summary of the method: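 MDA-kb2 cells (human breast carcinoma, stably carrying an MMTV-luciferase reporter responsive to AR and GR) were plated at 3,000 cells/well and preincubated 5 hr at 37C, then given compound plus R1881 agonist for 16 h. ONE-Glo luminescence was read.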
# [18] = qHTS assay for identifying genotoxic compounds that show differential cytotoxicity against isogenic chicken DT40 cell lines with known DNA damage response pathways - wild type cell line (AID 743012); also: potency is read from the fitted curve at half-maximal effect; nearly all actives have a fitted effect of over 60% in size
# Summary of the method: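 Viability by ATP luminescence (CellTiter-Glo, 30 min RT) after 40 h compound treatment at 37 C/5% CO2, using 300 parental DNA repair-proficient DT40 cells per well.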
# [19] = target: Androgen receptor (Homo sapiens) (UniProt P10275); experiment: qHTS assay to identify small molecule antagonists of the androgen receptor (AR) signaling pathway (AID 743035; active = well fitted inhibition curve with a large enough effect in the signal ratio in the repeat runs, not every such curve was filed as active; inconclusive = weak or mixed curves, or effect the other way; inactive = no such curve, though single readings can be large or run the other way; the % refers to the signal ratio)
# Summary of the method: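 Antagonist mode: AR-bla HEK293 cells co-treated with test compounds and agonist R1881 for 16 h at 37C, 5% CO2. Beta-lactamase activity read as FRET fluorescence after 2 h room-temperature substrate loading.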
Structure (SMILES),Potency [1],Potency [2],Potency [3],Potency [4],Potency [5],Potency [6],Potency (Aromatase (Homo sapiens)),Potency [7],Potency [8],Potency [9],Potency [10],Potency [11],Potency [12],Potency [13],Potency [14],Potency [15],Potency [16],Potency [17],Potency [18],Potency [19]
CN1[C@@H]2CC[C@@H]1CC(OC(=O)C(CO)c1ccccc1)C2 (stereo not given in full),inactive,inactive,inactive,inactive,inactive,inactive,inactive,inactive,–,–,–,–,–,–,–,–,–,–,–,–
CO[C@H]1C=CO[C@@]2(C)Oc3c(C)c(O)c4c(O)c(cc(O)c4c3C2=O)NC(=O)/C(C)=C\C=C/[C@H](C)[C@H](O)[C@@H](C)[C@@H](O)[C@@H](C)[C@H](OC(C)=O)[C@@H]1C,inactive,inactive and 49.3 µM (active),–,48.9 µM (active),inactive,inactive and 34.6 µM (active),inactive and 21.8 µM (active),inactive and 13.8 µM (active),inactive and 6.91 µM (active),inactive and 12.3 µM (active),inactive,inactive,inactive,inactive,–,–,–,–,–,–
C=CC(=C)CCC=C(C)C,inactive,inactive,inactive,–,inactive,inactive,inactive,inactive,–,–,–,–,–,–,inactive,inactive,–,–,–,–
O=C(O)Cc1ccc(OCCNC[C@H](O)c2ccccc2)cc1,inactive,inactive,inactive,inactive,inactive,inactive,inactive,inactive,–,–,inactive,inactive,inactive,inactive,inactive,inactive,inactive,inactive,–,–
CN(C)CCOC(c1ccccc1)c1ccccc1 (tested in a mixture with another compound),inactive,–,inactive,–,49.3 µM (active),–,–,–,–,–,inactive,inactive,inactive,inactive,61.6 µM (active),inactive,inactive,–,–,–
Oc1ccc(-c2ccccc2)c(Cl)c1,inactive,–,inactive,inactive,inactive,inactive,inactive,inactive,30.6 µM (active),30.6 µM (active),–,61.6 µM [inconclusive] (active),54.5 µM (active),inactive,–,inactive,68.6 µM (active),inactive,–,–
O=C1C=CC(=O)N1c1ccccc1,–,12.3 µM (active),48.6 µM (active),4.86 µM (active),–,–,10.9 µM (active),9.69 µM (active),1.22 µM (active),1.37 µM (active),–,–,–,–,4.86 µM (active),inactive,inactive,27.3 µM (active),1.09 µM (active),–
Cc1cc(Nc2ccc(O)cc2)ccc1N,inactive,inactive,–,12.1 µM (active),inactive,54.2 µM (active),27.2 µM (active),24.2 µM (active),13.6 µM (active),13.6 µM (active),–,–,–,–,–,inactive,–,–,–,–
CCCC(CC)CCCCCCCN (stereo not given),inactive,inactive,inactive,inactive,inactive,inactive,inactive,inactive,–,inactive,inactive,inactive,inactive,inactive,inactive,inactive,–,–,–,–
C=CC(C)(CCC=C(C)C)OC(=O)/C=C/c1ccccc1 (stereo not given),inactive,–,inactive,inactive,inactive,inactive,inactive,–,–,–,inactive,inactive,61.1 µM (active),inactive,–,–,inactive,inactive,–,inactive
CC(C)OC(=O)c1cc(C(=O)OC(C)C)cc([N+](=O)[O-])c1,inactive,inactive,–,–,–,–,–,inactive,–,55.8 µM (active),–,–,–,–,–,inactive,–,–,–,–
CC1=C(/C=C/C(C)=C/C=C/C(C)=C\C=O)C(C)(C)CCC1,–,29.3 µM (active),inactive,25.8 µM (active),–,–,–,–,14.5 µM (active),13 µM (active),–,–,–,–,29 µM (active),inactive,–,–,14.5 µM (active),–
c1cc(OCC2CO2)cc(OCC2CO2)c1 (stereo not given),–,–,inactive,19.2 µM (active),–,inactive,–,48.2 µM (active),0.0763 µM (active),1.36 µM (active),–,inactive,–,–,7.63 µM (active),inactive,inactive,–,0.856 µM (active),–
C=CC(=O)OCCOCC(CC)(COCCOC(=O)C=C)COCCOC(=O)C=C,–,22.8 µM (active),–,inactive,inactive,–,10.1 µM (active),2.84 µM (active),4.51 µM (active),5.06 µM (active),–,–,–,–,–,inactive,–,–,6.37 µM (active),–
CC(C)(C)C1=CC(=O)C=C(C(C)(C)C)C1=O,–,inactive,inactive,inactive,–,inactive,34.4 µM (active),34.4 µM (active),–,–,inactive,inactive,inactive,inactive,–,inactive,–,–,–,–
